# Screening results as filed in PubChem BioAssay.
# Only a selection was taken, and hits are over-represented in it overall.
# ST2 IL33 inh: blocks human ST2 binding to IL-33; inhibition, % for hits at 17 µM; Q01638; AlphaLISA ST2-Fc/biotin-IL-33 interaction, 1 h; 78,000 compounds, 2.3% hits; in the data active means inhibition above about 30%
# Target sequence (Q01638 whole entry, looked up): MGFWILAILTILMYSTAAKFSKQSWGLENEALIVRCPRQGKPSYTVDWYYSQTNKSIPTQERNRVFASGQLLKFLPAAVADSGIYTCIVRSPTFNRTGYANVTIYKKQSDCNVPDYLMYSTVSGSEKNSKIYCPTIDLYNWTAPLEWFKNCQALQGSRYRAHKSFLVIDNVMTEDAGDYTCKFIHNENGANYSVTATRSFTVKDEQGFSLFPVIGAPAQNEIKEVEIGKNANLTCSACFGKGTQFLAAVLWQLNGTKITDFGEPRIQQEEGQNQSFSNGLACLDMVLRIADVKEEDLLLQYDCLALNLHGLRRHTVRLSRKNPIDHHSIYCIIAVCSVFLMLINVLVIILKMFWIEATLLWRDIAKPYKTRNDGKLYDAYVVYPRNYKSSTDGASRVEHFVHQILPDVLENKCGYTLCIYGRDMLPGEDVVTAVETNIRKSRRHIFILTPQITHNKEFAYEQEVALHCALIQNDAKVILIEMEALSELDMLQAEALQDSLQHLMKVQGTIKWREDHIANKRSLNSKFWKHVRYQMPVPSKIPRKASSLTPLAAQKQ
# The depositor's hits bear a star; i = inactive.
SMILES,ST2 IL33 inh
CN1CCN(CC(O)CN2CCN(C)CC2)CC1,i
CCOC(=O)C1CCCN(S(=O)(=O)N(C)C)C1 (stereo not given),i
CCN(CC)CCNc1c2c(c(C#N)c3nc4ccccc4n13)CCC2,i
O=[N+]([O-])c1ccc(N2CCN(Cc3ccoc3)CC2)cc1,i
O=C1NC2=C(C(=O)c3ccccc32)C(c2ccccc2)N1 (stereo not given),i
O=c1[nH]c2c(s1)C(c1ccc(Cl)cc1)C1C3CCC(C3)C1S2 (stereo not given),i
CC(=O)Oc1ccc2c(=O)c(Oc3ccccc3)coc2c1C,i
O=C(Nc1ccccc1F)C1CCN(C(=O)c2ccc(Cl)cc2Cl)CC1,i
Cc1nc(C)c(CC(=O)NC2CC(=O)N(C3CCCCCC3)C2)s1 (stereo not given),i
CC(C)=CCCC(C)CN1CCN(CCOCCO)CC1 (stereo not given),i
COc1cc(SC)ccc1C(=O)NC(C)c1ccccc1 (stereo not given),i
O=C(Cc1ccc(-n2c(=O)[nH]c3ccsc3c2=O)cc1)NCc1ccco1,i
O=c1[nH]c2ccc(S(=O)(=O)Nc3ccc(F)c(F)c3)cc2s1,i
CCC(C(=O)Nc1cc(C)ccc1OC)c1ccccc1 (stereo not given),i
Cc1ccc(-c2nnc(NCc3ccco3)c3ccccc23)cc1,i
CCOC1=NC2Nc3ccc(Cl)cc3N(C)C2C1c1ccc([N+](=O)[O-])cc1 (stereo not given),36%*
COc1cccc2c1OCC(C(=O)N(C)Cc1noc(CC(C)C)n1)C2 (stereo not given),i
O=C(Nc1c(Cl)c(Cl)c(O)c(Cl)c1Cl)c1ccccc1,i
COc1ccc(NC(=O)N[C@H]2C[C@@H](c3nc(-c4ccc(OC)cc4)no3)N(C)C2)cc1,i
O=C(c1cc(-c2cccc(Cl)c2)on1)N1CCN(Cc2ccccc2)CC1,i
COc1ccc(Nc2cc(C)nc(Nc3ccc(NC(=O)CC4CCCC4)cc3)n2)cc1,30%*
NCCCCC(=O)O,i
O=C(O)CN=C(NS(=O)(=O)c1ccccc1)c1ccc(F)cc1,i
CCc1ccc(NS(=O)(=O)c2ccc(OC)c(OC)c2)cc1,i
COc1ccc(NC(=O)c2oc3ccccc3c2NC(=O)c2ccc3c(c2)OCO3)c(OC)c1,i
SMILES,ST2 IL33 inh
CN1CCN(C(=O)Nc2ccc(Cl)cc2)CC1,i
CC(=O)Nc1ccc(-c2nccn2CC(C)Oc2cccnc2)cc1 (stereo not given),i
CCN(CC)CC(=O)Nc1c2c(nc3ccccc13)N(c1cccc(Cl)c1)CC2,i
COC(=O)c1cccc(NC(=S)N[C@H]2CO[C@H]3[C@@H]2OC[C@H]3OCc2ccccc2)c1,i
O=C(Nc1ccccc1C(=O)O)c1ccccc1,33%*
CCOc1ccc(NC2=CC(=NS(=O)(=O)c3ccc(OC)cc3)c3ccccc3C2=O)cc1,94%*
COC(=O)c1cccc(NC(=S)N[C@H]2CO[C@H]3[C@@H]2OC[C@H]3OCC(N)=O)c1,i
CCC(c1ccccc1)c1nc(-c2ccncc2)no1 (stereo not given),i
Cc1cccc2oc(-c3cccc(N=Cc4cc([N+](=O)[O-])ccc4O)c3)nc12,i
COc1ccc2cc3cc(C(=O)N4CCCC(C)C4)oc3nc2c1 (stereo not given),i
COc1ccc(Cl)cc1/C=C1\C(=O)N(c2cccc(C(=O)O)c2)N=C1C,i
COc1ccccc1C1CC(c2ccccc2)=NN1C(=O)c1ccccc1 (stereo not given),i
O=C(c1ccc2nc3ccsc3c(=O)n2c1)N1CCN(C(=O)c2ccco2)CC1,i
CC(C)N(CCCNC(=O)C1CCCN1c1nnc(N2CCCC2=O)s1)Cc1ccccc1 (stereo not given),34%*
COc1cc(NC(=O)C(C(C)C)N2C(=O)c3ccccc3C2=O)c(OC)cc1Cl (stereo not given),41%*
COc1cc(O)c2c(=O)c(OC)c(-c3cc(O)c(OC)c(OC)c3)oc2c1,94%*
O=C(COc1ccc(Br)cc1)Nc1ccc(F)cc1,39%*
CCN1C(=O)C2(OCCO2)c2cc([N+](=O)[O-])ccc21,i
O=C1C(=Nc2cccc(F)c2)c2ccccc2N1CN1CCN(c2ccccc2)CC1,i
COc1ccc(-c2noc([C@@H]3C[C@@H](O)CN3Cc3cccc(C#N)c3)n2)cc1,58%*
NC(=O)C1CCN([C@H]2[C@@H]3OC[C@@H](O3)[C@@H](NC(=O)NC3CCCCC3)[C@@H]2O)CC1,i
Cc1ccc(Nc2cc(C)nc(N3CCN(S(=O)(=O)c4ccc(C)cc4)CC3)n2)cc1,i
COc1ccc(S(=O)(=O)CCc2nnc(N)s2)cc1,i
COCCNc1nc2c(c(=O)n(C)c(=O)n2C)n1Cc1cccc(F)c1,i
COc1ccc(N/C=C(/c2cc(O)ccc2O)[N+](=O)[O-])cc1,45%*
N#Cc1c(N)n(-c2cccc(F)c2)c2nc3ccccc3nc12,i
CCCN=C(NS(=O)(=O)c1ccc(C)cc1)c1ccc(F)cc1,i
COc1ccc(/C=C2\C(=O)Nc3ccc(Br)cc32)cc1O,i
CCc1nc([C@H]2CN(C)C[C@@H]2C(=O)N2CCOc3ccccc3C2)c(C)[nH]1,i
CCOC(=O)c1cccnc1-c1cc(OC)ccc1F,i
